In the library only some 32% were active in any assay of this set; here they are far more common.
PostGolgi yeast – growth inhibition of a yeast mutant, post-Golgi transport screen. post-Golgi transport phenotypic cell assay. inhibition, % at 10 µM. 98,000 tested, 0.9% active. AID 739;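 note: yeast cells grown in 1536-well plates; yeast grown about 18 h at 30C before absorbance read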
CYP2C9 activ – CYP2C9 (human) activation. 96,000 tested, 1.4% active. P11712. recombinant CYP2C9, luciferin-H conversion, luminescence; active compounds read high; factor 1 = untreated enzyme, 0 = blocked. activation factor at 5 µM;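 active = activation factor of 2 or more for CYP2C9 at a 5 µM dose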
Target sequence (P11712 whole entry, looked up): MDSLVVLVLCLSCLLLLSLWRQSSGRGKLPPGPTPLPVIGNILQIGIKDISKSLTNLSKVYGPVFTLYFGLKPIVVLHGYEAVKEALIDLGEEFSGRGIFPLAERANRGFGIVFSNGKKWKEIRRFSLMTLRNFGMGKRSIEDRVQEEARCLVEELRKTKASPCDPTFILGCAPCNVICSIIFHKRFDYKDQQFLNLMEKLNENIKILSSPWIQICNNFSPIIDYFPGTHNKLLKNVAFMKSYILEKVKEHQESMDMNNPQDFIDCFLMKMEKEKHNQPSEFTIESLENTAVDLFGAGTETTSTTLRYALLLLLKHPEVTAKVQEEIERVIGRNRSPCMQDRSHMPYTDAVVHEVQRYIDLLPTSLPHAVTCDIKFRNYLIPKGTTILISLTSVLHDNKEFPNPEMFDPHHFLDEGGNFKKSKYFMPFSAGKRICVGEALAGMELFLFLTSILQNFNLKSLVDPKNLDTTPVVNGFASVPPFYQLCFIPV
PostGolgi ctrl – inhibits growth of the yeast control strain; efflux-deficient yeast background strain, growth absorbance A615, 16 h; inhibition, % at 10 µM; 98,000 tested, 5% active
CYP2C19 activ – activators of human cytochrome P450 2C19; P33261; recombinant CYP2C19, luciferin-H EGE luminescence; active compounds read high; 0 = fully inhibited enzyme, 1 = untreated enzyme; activation factor at 5 µM; 96,000 tested, under 10 active;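 active = activation factor of at least 2 at 5 µM in the primary screen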
CYP2C19 inhib – human CYP2C19 inhibition | P33261 | CYP2C19 Supersomes, luciferin-H EGE luminescence, 30 min | inhibition, % at 5 µM | 96,000 tested, 21% active;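 active = CYP2C19 inhibition above a set limit at 5 µM in the primary screen, cut at about 50% in these data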
CYP2C9 inh – blocks human cytochrome P450 2C9. P11712. CYP2C9 Supersomes, luciferin-H conversion, luminescence. inhibition, % at 5 µM. 96,000 tested, 20% active;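 active = blocking of liver enzyme CYP2C9 beyond about 50% at 5 µM, limit read from the data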
Large screens that a line does not name were inactive. Cut-off read from the data, not from the text of the source, unless noted: active = inhibition above about 30%; inactive = the rest.

CCCCCOC(=O)Cc1c(O)c2ccccc2n(C)c1=O	CYP2C19 inhib 79
CC(=O)Nc1cc(C(F)(F)F)ccc1Oc1cccc(Br)c1	CYP2C19 inhib 98, CYP2C9 inh 58
CCOC(=O)Cn1c(S(=O)(=O)Cc2cccc(F)c2)nc(-c2ccccc2)c1-c1ccccc1	none
COc1ccc(C(=O)N2CCC(C(=O)O)CC2)cc1	none
COc1ccccc1N1CCN(CC(O)COc2c(OC)cccc2OC)CC1 (stereo not given)	none
c1cncc(-c2noc(-c3ccco3)n2)c1	none
CCCCN1C2=NCCCN2c2ccccc21	none
COc1ccc(C(=O)Nc2nncs2)cc1S(=O)(=O)N1CC(c2ccccc2)CC1=O (stereo not given)	CYP2C9 inh 84.2
CS(=O)(=O)N1CCC(C(=O)Nc2ccccc2)CC1	none
CCN(CC)c1ccc(C(=O)Nc2cccc(F)c2)cc1	CYP2C19 inhib 64
COc1cccc(NC(=O)Cn2c(=O)n(CC3CCCO3)c(=O)c3ccccc32)c1 (stereo not given)	CYP2C19 inhib 63
CCOc1ccccc1NC(=O)C(Sc1ccccc1)c1ccccc1 (stereo not given)	none
COc1ccc(CNC(=O)C2CCN(S(=O)(=O)c3cc(OC)ccc3OC)CC2)cc1	CYP2C19 inhib 64.9
CC(C)(C)OC(=O)NC(CCCCNC=O)C(=O)O (stereo not given)	none
CC(=O)c1cc2c(cc1NS(=O)(=O)c1ccc3c(c1)OCCO3)OCO2	CYP2C19 inhib 99
CC1CN(S(=O)(=O)c2cccc(C(=O)NCCCn3ccnc3)c2)CC(C)O1 (stereo not given)	CYP2C9 inh 62.7
CCNC(=O)COC(=O)C1C(C(=O)OCC)=C(C)NC(C)=C1C(=O)OCC	CYP2C19 inhib 86, CYP2C9 inh 75
O=C1CC(=O)CC(c2ccco2)C1	none
NC(=O)c1ccc(N2CCCCC2)c(N2C(=O)CCC2=O)c1	none
CCCN(CCC)C1=N/C(=C\c2ccco2)C(=O)N1c1ccccc1	CYP2C19 inhib 64, CYP2C9 inh 71
CC(Sc1nnc(C(C)N(C)C)n1-c1ccc(Cl)cc1)C(=O)Nc1ccc2c(c1)OCO2 (stereo not given)	none
C=CCn1c(SCCCc2ccccc2)nc2c1c(=O)[nH]c(=O)n2C	CYP2C19 inhib 76, CYP2C9 inh 63
COC(=O)c1ccccc1NC(=O)CN(C1CCCCC1)S(C)(=O)=O	none
Cc1cc(N2C(=O)C(=O)/C(=C(/O)c3ccc(F)cc3)C2c2cccc(Br)c2)no1 (stereo not given)	CYP2C9 inh 61.4
CCN(CCCNC(=O)c1ccc(N2CCCC2=O)cc1)c1cccc(C)c1	none
CC(=O)c1cccc(OCC(=O)c2cc(C)n(-c3cc(C)on3)c2C)c1	CYP2C19 inhib 86, CYP2C9 inh 78
COc1ccc(OC)c(C2=NOC(C(=O)NCc3ccco3)C2)c1 (stereo not given)	CYP2C9 activ 3.1
CCn1c2ccccc2c2nnc(SCC(=O)N3CC(C)OC(C)C3)nc21 (stereo not given)	none
Cc1nnc2ccc(N3CCN(c4cccc(C(F)(F)F)c4)CC3)nn12	none
COc1ccc(OC)c(S(=O)(=O)N(C)CC(=O)N2CCN(c3ccc(F)cc3)CC2)c1	none
CCn1c(-c2ccccc2Cl)nn(CC(=O)Nc2ccc(OC)cc2)c1=S	CYP2C19 inhib 56, CYP2C9 inh 60
Cc1nc2ccccc2n2c(O)c(CC(=O)O)cc12	none
Cc1ccc2cc(C#N)c(N3CCCN(C(=O)C4CCCO4)CC3)nc2c1C (stereo not given)	CYP2C19 inhib 85, CYP2C9 inh 82
COc1ccc(/C=N/n2c(N)nc3ccccc32)cc1OC	none
Cc1ccc(S(=O)(=O)NCCCCCC(=O)Nc2ccccn2)cc1	none
COc1cc(C(C#N)N2CCOCC2)ccc1O (stereo not given)	none
COCCCNC(=O)c1c(N)n(/N=C/c2ccccn2)c2nc3ccccc3nc12	CYP2C9 inh 52
Cc1ccc(SCCNC(=O)c2ccc(C)c(S(=O)(=O)Nc3cccc(C)c3)c2)cc1	CYP2C19 inhib 62, CYP2C9 inh 71
COc1ccc2cc(CN(CCCN3CCOCC3)Cc3nnnn3C3CCCCC3)c(=O)[nH]c2c1	none
NC1C2CN(c3nc4c(cc3F)c(=O)c(C(=O)O)cn4-c3ccc(F)cc3F)CC12 (stereo not given)	none
CCN(CC)C(=O)CN(Cc1ccccc1)S(=O)(=O)c1ccc(F)cc1	none
Cc1ccc(NNS(=O)(=O)c2ccc(C)cc2)cc1	none
O=C(Cc1cccs1)N1CCCC(c2nc3c(nnn3Cc3ccccc3Cl)c(=O)[nH]2)C1 (stereo not given)	CYP2C19 inhib 66.5, CYP2C9 inh 91.2
COC(=O)[C@H](Cc1ccccc1)NC(=O)NCCC1=CCCCC1	CYP2C19 inhib 69, CYP2C9 inh 62
O=C(CN1C(=O)CC(c2ccco2)Sc2ccccc21)Nc1ccccc1F (stereo not given)	none (no result: CYP2C9 activ, CYP2C19 activ, CYP2C19 inhib, CYP2C9 inh)

Screening data deposited in PubChem by several laboratories.
